Experimental data published in PubChem BioAssay AID1117319 (Southern Research Institute, 2015).
“And” between values parts separate entries of the source, which are not always exact repeats. Equal entries are not always repeated. About 1,500 (0.58%) of roughly 260,000 compounds were called active. Inconclusive results (about 5%) are left out.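 Rule for the calls: active = inhibition above a set limit at one or more doses, reproduced on every date tested; inconclusive = results disagree between test dates, or hit never tested in dose response; inactive = the rest.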 Not all results are given here. Results with a measured potency or affinity are listed apart.

The compounds below were run against Virion infectivity factor (Human immunodeficiency virus type 1 group M subtype B (isolate BH10)) + Virion infectivity factor (Human immunodeficiency virus type 1 group M subtype B (isolate BRU/LAI)) + Virion infectivity factor (Human immunodeficiency virus type 1 group M subtype B (isolate PCV12)) + Virion infectivity factor (Human immunodeficiency virus type 1 group M subtype B (isolate HXB2)) + DNA dC->dU-editing enzyme APOBEC-3G (Homo sapiens) (UniProt P69720+P69721+P69722+P69723+Q9HC16) (assay: HIV-1 Vif–A3G interaction blockers – biochemical, TR-FRET, GST-Vif 1-94, biotin-A3G peptide, dose response retest, primary screen (AID 1117319;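 note: Vif residues 1-94 fused to GST binding biotinylated APOBEC3G peptide 110-148; 0% = full assay without inhibitor and 100% = GST in place of GST-Vif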)). Details: TR-FRET GST-Vif / biotin-A3G peptide binding; stronger effect = higher value.

inhibition, inactive:
Oc1ccc(N=Nc2ccccc2C(F)(F)F)c2cccnc12 9.97%
O=Nc1ccc(O)c2ncccc12 25.1%
CC(C)Oc1ccccc1C1CC(=O)Nc2c1c(=O)n(C)c(=O)n2C (stereo not given) 0.23%
COc1cccc(C2CC(=O)Nc3c2c(=O)n(C)c(=O)n3C)c1OC (stereo not given) 10.5%
O=C(CCCC(=O)OCC(F)(F)C(F)F)Nc1ccccc1F 0.88%
O=C(O)C1CCCCC1C(=O)Nc1nc(-c2cccs2)cs1 (stereo not given) -11.2%
CC(=O)O[C@@H]1[C@@H](OC(C)=O)[C@H](n2ccc3cc([N+](=O)[O-])ccc32)OC[C@@H]1OC(C)=O 11.9%
CC(=O)OC1COC(n2ccc3cc([N+](=O)[O-])ccc32)C(OC(C)=O)C1OC(C)=O (stereo not given) -8.03%
CCOc1ccc(-c2nc(CSc3nnc(N)s3)cs2)cc1 -2.32%
CC(=O)c1ccc(OC(=O)CCN2c3ccccc3Sc3ccccc32)cc1 3.97%
O=C(c1cc(-c2ccco2)on1)N1CCOCC1 5.5%
CN1CCN(C(=O)c2cc(-c3ccco3)on2)CC1 -6.26%
O=C(c1ccc(NS(=O)(=O)c2ccccc2)cc1)N1CCN(Cc2ccc3c(c2)OCO3)CC1 -2.32% and -6.24%
CCc1ccc(N(CC)C(=O)Cc2c(C(=O)O)n(C)c3ccccc23)cc1 3.87%
C=CCOC(=O)C1=C(C)N=C2SCCC(=O)N2C1c1ccc(OC(=O)c2ccco2)cc1 (stereo not given) -4.13%
Cn1c(-c2cnn(-c3ccccc3)c2-n2cccc2)n[nH]c1=S -6.44%
CCc1oc(C(=O)O)cc1CN(CC)CC 19%
CCN(CC)Cc1cc(C(C)=O)ccc1O 1.01%
O=C(COC(=O)c1cc(=O)[nH]c2ccccc12)Nc1nccs1 0.86%
Cc1ccc(C(=O)C2=C(O)C(=O)N(c3ncccn3)C2c2ccc(Cl)cc2)o1 (stereo not given) -30.5%
Cc1ccc(C(=O)C2=C(O)C(=O)N(c3ncccn3)C2c2ccc(Br)cc2)o1 (stereo not given) 10.3%
Cc1ccc(-n2c(-c3ccccc3)nnc2-c2cccs2)cc1 -9.97%
O=C(CCc1ccc(S(=O)(=O)NCc2ccccc2)cc1)N1CCN(Cc2ccc3c(c2)OCO3)CC1 1.72%
COC(=O)CCC(=O)OC1(C)C(=O)C=C2C=C(C3CC3)N(C3CCCCC3)C=C2C1=O (stereo not given) 17.8%
CC1(C)CC(=O)CC(C)(C)N1OC(=O)c1ccco1 0.85%
CCCCC1=CC2=CC(=O)C(C)(OC(=O)CC)C(=O)C2=CN1CCc1ccccn1 (stereo not given) 21.2%
COCCN1C=C2C(=O)C(C)(OC(=O)CCC(=O)OC)C(=O)C=C2C=C1C1CC1 (stereo not given) 10.6%
COC(=O)CCC(=O)OC1(C)C(=O)C=C2C=C(C3CC3)N(c3cccc(C#N)c3)C=C2C1=O (stereo not given) 11.9%
COC(=O)CCC(=O)OC1(C)C(=O)C=C2C=C(C3CC3)N(CCc3ccccn3)C=C2C1=O (stereo not given) -2.65%
CCCCC1=CC2=CC(=O)C(C)(OC(=O)CC)C(=O)C2=CN1Cc1ccccc1 (stereo not given) 25%
CN1/C(=C\C(=O)COC(=O)c2ccco2)C(C)(C)c2ccccc21 3.26%
CCN(CC(=O)NC)S(=O)(=O)c1ccc(Br)cc1 0.33%
CCc1ccccc1NC1=NCC(=O)N1Cc1ccc(OC)cc1 -4.85%
CCCCCC(O)(c1ccc(OCC)cc1)C(CN1CCOCC1)c1ccccc1 (stereo not given) -5.23%
COc1cccc(NC(=O)CN2C(=O)COc3ccc(S(=O)(=O)N4CCC(C)CC4)cc32)c1 -1.2%
OCCC1CN(Cc2cccc3nonc23)CCN1Cc1ccsc1 (stereo not given) 21.2%
CC(C)CCNC(=O)C(c1ccco1)N(CC1CCCO1)C(=O)Cn1nnc2ccccc21 (stereo not given) 18.9%
COC(=O)CCC(=O)OC1(C)C(=O)C=C2C=C(C3CC3)N(c3ccccc3)C=C2C1=O (stereo not given) 21.6%
CCCCC1=CC2=CC(=O)C(C)(OC(=O)CC)C(=O)C2=CN1C1CCCCC1 (stereo not given) 18.3%
COc1ccc(CN2C=C3C(=O)C(C)(OC(=O)C4CCCC4)C(=O)C=C3C=C2c2ccsc2)cc1 (stereo not given) 31%
CC1(OC(=O)C2CCCC2)C(=O)C=C2C=C(c3ccsc3)N(CCCCO)C=C2C1=O (stereo not given) 21.2%
C=CCN1C=C2C(=O)C(C)(OC(=O)C3CCCC3)C(=O)C=C2C=C1c1ccsc1 (stereo not given) 22.2%
COC/C=C/C1=CC2=CC(=O)C(C)(OC(=O)c3cnc4ccccc4n3)C(=O)C2=CN1C(CO)CO (stereo not given) 19.5%
CCOC(=O)C1=C(COC(=O)Cc2ccccc2)NC(=O)NC1C (stereo not given) 2.89%
CCCS(=O)(=O)c1nc(S(=O)(=O)c2ccc(C)cc2)c(N2CCCC2)s1 -10.9%
O=C1C2CC=CCC2C(=O)N1c1ncn[nH]1 (stereo not given) 0.84%
COc1cccc(OC)c1C(=O)Nc1ccccc1NC(=O)c1c(OC)cccc1OC -6.67%
O=[N+]([O-])c1ccc(/C=N/n2cn[nH]c2=S)cc1 0.85%
O=S(=O)(NC1CC1)c1ccc(S(=O)(=O)N2CCc3ccccc32)cc1 18.3%
COc1cc2c(cc1OC)C1c3ccc(OC)c(OC)c3OCC1(O)C2 (stereo not given) -4.73%
CCN(CC(=O)Nc1ccc(OC)cc1)C(=O)c1ccc2c(=O)n3c(nc2c1)CCC3 -5.14%
CN(C)/C=C1\NC(=S)N(c2ccccc2)C1=O -8.51%
O=C1/C(=C/c2ccco2)N=C(N2CCCCC2)N1c1ccccc1 23.7%
CC1CNC(=S)N(c2ccc(F)cc2)C1=O (stereo not given) -6.26%
CCOc1cccc(/C=C2\NC(=S)N(c3ccccc3)C2=O)c1O 8.76%
O=C1C(Cc2ccccc2)NC(=S)N1c1ccccc1 (stereo not given) -3.85%
O=C1/C(=C\c2cccnc2)SC(=S)N1c1ccc(F)cc1 1.49%
Cc1ccc2c(C)c(C(=O)NCCc3ccco3)oc2c1C -1.77%
CN(CC(=O)Nc1ccc(Cl)c(C(F)(F)F)c1)C(=O)c1cc(=O)[nH]c2ccccc12 1.56%
Cc1ccc(C(=O)CCC(=O)Nc2ccc(C)cn2)cc1 -9.87%
Cc1ccnc(NC(=O)CCC(=O)N(CC(=O)NCc2ccccc2)c2ccc3c(c2)OCO3)c1 12.1%
Cc1cc(C)nc(SCc2cc(=O)c(OC(=O)c3ccc(Cl)c([N+](=O)[O-])c3)co2)n1 31.3%
CN(C1=C(NC(=O)c2ccccc2)C(=O)c2ccccc2C1=O)C1CCS(=O)(=O)C1 (stereo not given) 23.9%
CN(c1ccc(C(=O)Nc2ccc(Cl)cn2)cc1)S(=O)(=O)c1ccccc1 18.3%
Fc1cccc(NC(=S)N2CCCCC2)c1 1.92%
Cc1ccc(CC(NC(=O)c2ccccc2)C(=O)N2CCCC2C(=O)O)cc1 (stereo not given) -0.14%
O=C(O/N=C1\CCS(=O)(=O)c2sccc21)C1CC1 -8.69%
Nc1c(Cl)cc2c(c1Oc1ccccc1)C(=O)c1ccccc1C2=O 7.9%
O=C1C(Cl)=C(NCCc2ccccc2)C(=O)c2ccccc21 14.2%
Cc1ccc(NS(=O)(=O)c2ccc(C(=O)N3CCCC(C(F)(F)F)C3)cc2)cc1 (stereo not given) -6.68%
O=C1/C(=C/c2ccccn2)SC(=S)N1c1cccc(O)c1 1.67%
O=C(COc1ccccc1F)Nc1ccc2[nH]c(=O)[nH]c2c1 -2.63%
COC(=O)c1cc(NC(=O)c2cc(-c3ccc(Cl)cc3)oc2C(F)(F)F)ccc1N1CCOCC1 -11.7%
CSCCC(NC(=O)/C(=C/c1ccco1)NC(=O)c1ccc(Br)o1)C(=O)O (stereo not given) 13.7%
CC(C)C(NC(=O)/C(=C/c1ccco1)NC(=O)c1ccc(Br)o1)C(=O)O (stereo not given) 25.7%
COc1cc(/C(O)=C(\C#N)c2nc3ccccc3[nH]2)cc(OC)c1OC 3.24%
O=C(COc1ccc2c(c1)CCC2)N1CCN(c2ccc(F)cc2)CC1 4.96%
Cc1ccc(Cl)cc1N1CCN(C(=O)COc2ccc(S(=O)(=O)NC(C)C)cc2)CC1 6.57%
Cc1cc(C)n(CC(O)COc2ccccc2[N+](=O)[O-])n1 (stereo not given) 10.6%
COc1ccc(C2C(C#N)=C(N)Oc3c2oc(CO)cc3=O)cc1 (stereo not given) -2.28%
N#CC1=C(N)Oc2c(oc(CO)cc2=O)C1c1cccs1 (stereo not given) 26.6%
O=C(OCC(=O)N1CCc2ccccc21)c1ccccn1 -3.08%
Cc1ccc(S(=O)(=O)N2CCOCC2)cc1C(=O)NC1CCCCC1 1.31%
CCOC(=O)c1sc2nc(CC(=O)OC)nc(NCc3ccc(Cl)cc3)c2c1C -0.39% and -4.73%
CCOC(=O)c1sc2nc(CC(=O)OC)nc(NCc3ccc(F)cc3)c2c1C -3.02%
CC(Oc1cccc(Cl)c1)C(=O)NNC(=O)c1cccnc1 (stereo not given) -4.59%
COC(=O)c1ccc(N)cc1O -0.17%
COC(=O)c1ccc(C(=O)OC)c(=O)[nH]1 0.04%
Cc1nc2nc(-c3ccccc3)[nH]n2c(=O)c1C 21.8%
Cn1c(=O)c2c(-c3ccccc3)n(Cc3ccccn3)cc2n(C)c1=O -0.87%
